Inconclusive results are not listed. The source made the active and inactive calls. The calls were made as follows, unless noted: active = hit-call score of the fitted dose curve at least 0.9, where 1 is the maximum; inactive = score below 0.9.
Tests used:
[1] = CCTE_Harrill_HTTr_Viability_MCF7: CCTE's 6-hour Cell Viability Assessment for the High-Throughput Transcriptomics (HTTr) Platform, in MCF-7 cells cultured in DMEM + 10% fetal bovine serum, Harrill Lab (AID 2284010)
Summary of the method: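 Cells were dosed with chemicals in an eight-point dilution series, imaged 6 hours later for propidium iodide uptake, and the endpoint was analyzed by bidirectional fitting against DMSO as negative control.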

[2] = CCTE_Harrill_HTTr_Apoptosis_MCF7: CCTE's 6-hour Apoptosis Assessment for the High-Throughput Transcriptomics (HTTr) Platform, in MCF-7 cells cultured in DMEM + 10% fetal bovine serum, Harrill Lab (AID 2284011)
Summary of the method: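 Read-out: CellEvent Caspase 3/7 Green signal by high content imaging, gain-of-signal indicating apoptosis. MCF-7 cells, DMEM + 10% FBS, eight-point dilution series, 6 h exposure. Curves fitted bidirectionally relative to DMSO negative control.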

[3] = CCTE_Harrill_HTTr_CellCount_MCF7: CCTE's Cell Proliferation Assessment for the High-Throughput Transcriptomics (HTTr) Platform, Harrill Lab (AID 2284012; active = hit-call score of the fitted dose curve at least 0.9, where 1 is the maximum;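 also: count of Hoechst-stained nuclei per well by high-content imaging in MCF-7 cells; cells exposed to compound for six hours; intended direction is loss of nuclei count meaning fewer cells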)
Summary of the method: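 Chemicals in eight-point dilution series are added to MCF-7 cells for six hours, nuclei are stained with Hoechst and imaged, and per-well nuclei counts are fitted in both directions relative to DMSO controls.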

[4] = test system: Brachyury (BRA) Protein Expression, Deisenroth Lab, TBXT (gene 6862); assay: CCTE_Deisenroth_DEVTOX-GLR_legacy_Bra: (Legacy) CCTE's DevTox GLR-Endo Assay Evaluation of Brachyury (BRA) Protein Expression, Deisenroth Lab (AID 2284329)
Summary of the method: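 RUES2-GLR human pluripotent cells differentiated 48 h with two 24-h-interval chemical exposures (1 nM - 200 uM, 10 points); fixed, nuclear-stained, imaged. Bra+ cell percentage (intensity 5x BMAD above pluripotent control median) fitted relative to 0.2% DMSO.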

[5] = CCTE_Deisenroth_DEVTOX-GLR_legacy_CellCount: (Legacy) Viability Assessment in CCTE's DevTox GLR-Endo Assay, Deisenroth Lab (AID 2284331); settings: actives raise or lower the signal
Summary of the method: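 Nuclei count by fluorescence high-content imaging (5 fields/well) after 48 h differentiation of RUES2-GLR cells. Two exposures, 24 h apart; 1 nM - 200 uM series; n=4. Bidirectional fit vs DMSO.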

[6] = test system: SRY-box transcription factor 17 (SOX17) Protein Expression, Deisenroth Lab, SOX17 (gene 64321); assay: CCTE_Deisenroth_DEVTOX-GLR_legacy_Sox17: (Legacy) CCTE's DevTox GLR-Endo Assay Evaluation of SRY-box transcription factor 17 (SOX17) Protein Expression, Deisenroth Lab (AID 2284341); settings: actives raise or lower the signal
Summary of the method: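 RUES2-GLR human pluripotent cells, seeded 24 h, then differentiated 48 h in defined media with two chemical exposures 24 h apart (1 nM - 200 uM, 10 points). Sox17+ fraction from high-content fluorescence imaging; bidirectional fit versus 0.2% DMSO.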

[7] = test system: SRY-box transcription factor 2 (SOX2) Protein Expression, Deisenroth Lab, SOX2 (gene 6657); assay: CCTE_Deisenroth_DEVTOX-GLR_legacy_Sox2: (Legacy) CCTE's DevTox GLR-Endo Assay Evaluation of SRY-box transcription factor 2 (SOX2) Protein Expression, Deisenroth Lab (AID 2284346)
Summary of the method: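 RUES2-GLR human pluripotent cells seeded 24 h, then differentiated 48 h in defined media with two chemical doses 24 h apart (10-point, 1 nM–200 uM). Fixed, nuclear-stained, imaged; % Sox2+ cells (>5x BMAD over endoderm control median), DMSO-subtracted, fitted upward.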

[8] = test system: SRY-box transcription factor 2 (SOX2) Protein Expression, Deisenroth Lab, SOX2 (gene 6657); assay: CCTE_Deisenroth_DEVTOX-GLR_Endo_SOX2: CCTE's DevTox GLR-Endo Assay Evaluation of SRY-box transcription factor 2 (SOX2) Protein Expression, Deisenroth Lab (AID 2284412; active = hit-call score of the fitted dose curve at least 0.9, where 1 is the maximum)
Summary of the method: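 RUES2-GLR human pluripotent cells were seeded 24 h, then differentiated 48 h with two chemical exposures 24 h apart. Cells were fixed, nuclei stained and imaged by high-content microscopy. Endpoint is %SOX2+ cells over cell count, minus 0.2% DMSO control; 10-point series 1 nM–200 uM.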

[9] = test system: SRY-box transcription factor 17 (SOX17) Protein Expression, Deisenroth Lab, SOX17 (gene 64321); assay: CCTE_Deisenroth_DEVTOX-GLR_Endo_SOX17: CCTE's DevTox GLR-Endo Assay Evaluation of SRY-box transcription factor 17 (SOX17) Protein Expression, Deisenroth Lab (AID 2284413)
Summary of the method: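 Endpoint: % change in SOX17+ fraction (SOX17+ cells / cell count) vs 0.2% DMSO solvent control. RUES2-GLR reporter cells, 48 h endoderm differentiation, two doses at 24 h intervals, high-content fluorescence imaging, 5 fields/well.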

[10] = test system: Brachyury (BRA) Protein Expression, TBXT (gene 6862); assay: CCTE_Deisenroth_DEVTOX-GLR_Endo_BRA: CCTE's DevTox GLR-Endo Assay Evaluation of Brachyury (BRA) Protein Expression, Deisenroth Lab (AID 2284417)
Summary of the method: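 RUES2-GLR human pluripotent cells, seeded 24 h, then differentiated 48 h in defined media with two chemical exposures 24 h apart (10-point series, 1 nM - 200 uM). Fixed, nuclear-stained, imaged; endpoint is percent BRA+ cells minus 0.2% DMSO control.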

[11] = CCTE_Deisenroth_DEVTOX-GLR_Endo_CellCount: Viability Assessment in CCTE's DevTox GLR-Endo Assay, Deisenroth Lab (AID 2284420)
Summary of the method: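 Nuclei counted by fluorescence microscopy as a surrogate for cell number, expressed as percent change relative to 0.2% DMSO control. Human RUES2-GLR cells, 48 h differentiation, dosed twice; 1 nM - 200 uM series.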

[12] = test system: SRY-box transcription factor 17 (SOX17) Protein Expression, Deisenroth Lab, SOX17 (gene 64321); assay: CCTE_Deisenroth_DEVTOX-GLR_Pluri_SOX17: CCTE's DevTox GLR-Pluri Assay Evaluation of SRY-box transcription factor 17 (SOX17) Protein Expression, Deisenroth Lab (AID 2284427; active = hit-call score of the fitted dose curve at least 0.9, where 1 is the maximum)
Summary of the method: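 Readout: percent SOX17+ cells (SOX17+ count/cell count) by high-content imaging of an inducible fluorescent reporter, corrected for 0.2% DMSO solvent control. RUES2-GLR cells, 48 h differentiation, dosed twice at 24 h intervals, 1 nM - 200 uM.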

[13] = test system: SRY-box transcription factor 2 (SOX2) Protein Expression, Deisenroth Lab, SOX2 (gene 6657); assay: CCTE_Deisenroth_DEVTOX-GLR_Pluri_SOX2: CCTE's DevTox GLR-Pluri Assay Evaluation of SRY-box transcription factor 2 (SOX2) Protein Expression, Deisenroth Lab (AID 2284428)
Summary of the method: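 RUES2-GLR (human pluripotent), 48 h post-dosing, 2 exposures q24h, 1 nM–200 uM 10-pt. Fixed, nuclear dye, high-content imaging 5 fields/well. Endpoint: % SOX2+ cells (SOX2+/total count) vs 0.2% DMSO; n≥4.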

[14] = test system: Brachyury (BRA) Protein Expression, Deisenroth Lab, TBXT (gene 6862); assay: CCTE_Deisenroth_DEVTOX-GLR_Pluri_BRA: CCTE's DevTox GLR-Pluri Assay Evaluation of Brachyury (BRA) Protein Expression, Deisenroth Lab (AID 2284429; active = hit-call score of the fitted dose curve at least 0.9, where 1 is the maximum)
Summary of the method: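 Human pluripotent RUES2-GLR cells, seeded 24 h, were differentiated 48 h in defined media with two chemical doses at 24-h intervals (10-point, 1 nM - 200 uM). Readout: percent BRA+ cells by fluorescent reporter imaging, minus 0.2% DMSO control.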

[15] = CCTE_Deisenroth_DEVTOX-GLR_Pluri_CellCount: Viability Assessment in CCTE's DevTox GLR-Pluri Assay Evaluation of Total Cell Counts, Deisenroth Lab (AID 2284430)
Summary of the method: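 RUES2-GLR human pluripotent cells, seeded 24 h, then differentiated 48 h with two chemical exposures 24 h apart; 10-point series 1 nM - 200 uM. Fixed, nuclear-stained, imaged (5 fields/well); nuclei count as % change vs 0.2% DMSO.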

Measured: AC50

C=O.C=O.C=O.C=O.C=O.[Fe]
inactive: [1] | [2]

NC[C@H](O)c1ccc(O)c(O)c1
inactive: [1] | [2] | [3]

Nc1nc2nc[nH]c2c(=O)[nH]1
inactive: [1] | [2] | [3]

CC(=O)C(O)O
inactive: [1] | [2] | [3]

c1cc(-c2cnn3cc(-c4ccc(OCCN5CCCCC5)cc4)cnc23)ccn1
active: [4] 20 µM | [5] 20 µM | [6] 24.6 µM | [7] 5.11 µM | [8] 30.1 µM | [9] 24.1 µM | [10] 1.44 µM | [11] 20 µM | [13] 3.94 µM | [14] 3.02 µM | [15] 3.39 µM
inactive: [12]
